Values joined by “and” are separate entries in the source; they are usually repeats but may differ in a detail not shown here. Equal entries are not always repeated. Results filed as inconclusive are left out. Active and inactive are the calls of the source. How the source made its calls, unless noted: active means hit-call score of the fitted dose curve at least 0.9, where 1 is the maximum; inactive means score below 0.9.
How the values were obtained:
[1] = read-out: Monocyte Chemoattractant Protein-1 (MCP1), CCL2 (gene 6347); experiment: BSK_LPS_MCP1: BioMAP Diversity Plus: LPS Assay for Monocyte Chemoattractant Protein-1 (MCP1) Biomarker Activity (AID 2283081); details: primary human HUVEC with PBMC; actives raise or lower the signal;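 on AC50: secreted MCP-1 protein quantified by ELISA in culture supernatant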
Procedure, shortened: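 ELISA read-out of MCP-1 after 24 h chemical dosing of a human umbilical vein endothelial cell/peripheral blood mononuclear cell co-culture stimulated with LPS. Gain or loss of signal fitted relative to DMSO controls.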

[2] = BSK_LPS_PGE2: BioMAP Diversity Plus: LPS Assay for Prostaglandin E2 (PGE2) Biomarker Activity (AID 2283082); details: primary human HUVEC with PBMC; actives raise or lower the signal;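 on AC50: secreted prostaglandin E2 measured by ELISA in LPS-stimulated co-culture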
Procedure, shortened: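 PGE2 release measured by ELISA in an LPS-activated co-culture of human umbilical vein endothelial cells and peripheral blood mononuclear cells, read at 24 h post-dosing. DMSO served as baseline for bidirectional curve fitting.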

[3] = read-out: Macrophage colony-stimulating factor (MCSF), CSF1 (gene 1435); experiment: BSK_LPS_MCSF: BioMAP Diversity Plus: LPS Assay for Macrophage colony-stimulating factor (MCSF) Biomarker Activity (AID 2283083); details: primary human HUVEC with PBMC; actives raise or lower the signal
Procedure, shortened: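 HUVEC + PBMC co-culture (human primary), 24 h post-dose; M-CSF by ELISA; gain/loss of signal fitted bidirectionally vs DMSO baseline.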

[4] = read-out: Tissue Factor, F3 (gene 2152); experiment: BSK_LPS_TissueFactor: BioMAP Diversity Plus: LPS Assay for Tissue Factor Biomarker Activity (AID 2283084); details: primary human HUVEC with PBMC; actives raise or lower the signal
Procedure, shortened: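 HUVEC/PBMC co-culture, LPS-activated; CD142 ELISA read 24 h post-dose; bidirectional curve fit vs DMSO negative control.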

[5] = read-out: Tumor necrosis factor (Homo sapiens) (UniProt P01375); experiment: BSK_LPS_TNFa: BioMAP Diversity Plus: LPS Assay for Tumour Necrosis Factor alpha (TNFa) Biomarker Activity (AID 2283085); details: primary human HUVEC with PBMC; actives raise or lower the signal;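 on AC50: TNFa protein level quantified by ELISA in the co-culture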
Procedure, shortened: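 TNFa was quantified by ELISA in LPS-activated co-cultures of human endothelial cells and PBMC, 24 h post-dosing. Both increases and decreases versus DMSO were fitted.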

[6] = read-out: Vascular cell adhesion molecule 1 (VCAM1), VCAM1 (gene 7412); experiment: BSK_LPS_VCAM1: BioMAP Diversity Plus: LPS Assay for Vascular cell adhesion molecule 1 (VCAM1) Biomarker Activity (AID 2283086); details: primary human HUVEC with PBMC; actives raise or lower the signal
Procedure, shortened: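 VCAM-1 quantified by ELISA in an LPS-activated co-culture of human endothelial cells and peripheral blood mononuclear cells, read 24 h post-treatment. Fitted in both directions versus DMSO; parallel SRB staining flags overt cytotoxicity.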

CD40, CD40 (gene 958) = experiment: BSK_SAg_CD40: BioMAP Diversity Plus: SAg Assay for CD40 Biomarker Activity (AID 2283088); details: primary human HUVEC with PBMC; actives raise or lower the signal
Procedure, shortened: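 HUVEC/PBMC co-culture, 24 h post-dose; CD40 by ELISA, fluorescence intensity; bidirectional fit vs DMSO negative control.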

CD69, CD69 (gene 969) = experiment: BSK_SAg_CD69: BioMAP Diversity Plus: SAg Assay for CD69 Biomarker Activity (AID 2283089); details: primary human HUVEC with PBMC; actives raise or lower the signal;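 on AC50: cell surface CD69 protein quantified by ELISA with fluorescence detection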
Procedure, shortened: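 Values derive from bidirectional fitting relative to DMSO vehicle. Cells: umbilical vein endothelium plus peripheral blood mononuclear cells, treated 24 h before fluorescent ELISA for CD69.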

[7] = read-out: Monocyte Chemoattractant Protein-1 (MCP1), CCL2 (gene 6347); experiment: BSK_SAg_MCP1: BioMAP Diversity Plus: SAg Assay for Monocyte Chemoattractant Protein-1 (MCP1) Biomarker Activity (AID 2283090); details: primary human HUVEC with PBMC; actives raise or lower the signal
Procedure, shortened: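 Values derive from bidirectional fitting of ELISA-measured MCP1 against DMSO controls. Readings were taken 24 h after dosing human vascular endothelial cells co-cultured with peripheral blood mononuclear cells under superantigen stimulation.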

[8] = read-out: E-selectin (Homo sapiens) (UniProt P16581); experiment: BSK_SAg_Eselectin: BioMAP Diversity Plus: SAg Assay for Eselectin Biomarker Activity (AID 2283091); details: primary human HUVEC with PBMC; actives raise or lower the signal
Procedure, shortened: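 E-selectin ELISA readout at 24 h post-dosing in human umbilical vein endothelial cell/PBMC co-culture; gain or loss of signal fitted relative to DMSO baseline.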

[9] = read-out: Monokine induced gamma interferon (MIG), CXCL9 (gene 4283); experiment: BSK_SAg_MIG: BioMAP Diversity Plus: SAg Assay for Monokine induced gamma interferon (MIG) Biomarker Activity (AID 2283092); details: primary human HUVEC with PBMC; actives raise or lower the signal
Procedure, shortened: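 Values reflect bidirectional fitting of ELISA-measured MIG against DMSO vehicle, taken 24 h after dosing of a co-culture of human umbilical vein endothelial cells and peripheral blood mononuclear cells.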

[10] = read-out: Interleukin-8 (IL8), CXCL8 (gene 3576); experiment: BSK_SAg_IL8: BioMAP Diversity Plus: SAg Assay for Interleukin-8 (IL8) Biomarker Activity (AID 2283094); details: primary human HUVEC with PBMC; actives raise or lower the signal
Procedure, shortened: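 ELISA readout of IL-8 from a superantigen-activated endothelial/PBMC primary human co-culture, taken 24 h post-dosing and fitted in both directions against DMSO; parallel SRB total-protein staining flags overt cytotoxicity.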

[11] = BSK_SAg_Proliferation: Cell Proliferation Assessment in the BioMAP Diversity Plus: SAg Assay (AID 2283095); details: primary human HUVEC with PBMC;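 further: relative cell number as total protein by SRB absorbance in sub-confluent culture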
Procedure, shortened: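 Relative cell number in the endothelial cell/PBMC co-culture was quantified at 96 h by SRB staining (0.1% SRB, 10% TCA fixation, read at 560 nm). Curves were fitted in both directions relative to DMSO baseline.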

[12] = BSK_SAg_SRB: Viability Assessment in the BioMAP Diversity Plus: SAg Assay (AID 2283096); details: primary human HUVEC with PBMC;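 further: cells read one day after compound addition; hits may be either gain or loss of signal compared with DMSO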
Procedure, shortened: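 This overt-cytotoxicity endpoint quantifies protein in human endothelial/PBMC co-cultures at 24 h using SRB absorbance (560 nm) after trichloroacetic acid fixation. Values reflect signal change from the DMSO negative control, fitted bidirectionally.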

[13] = biological target: Cytochrome P450 3A4 (Homo sapiens) (UniProt P08684); experiment: NVS_ADME_hCYP3A4: NovaScreen (NVS) CYP450-related Enzyme Activity (ADME) Assay for human CYP3A4 (AID 2283110; active means hit-call score of the fitted dose curve at least 0.9, where 1 is the maximum)
Chain of Cytochrome P450 3A4 (Homo sapiens) (P08684 whole entry, looked up): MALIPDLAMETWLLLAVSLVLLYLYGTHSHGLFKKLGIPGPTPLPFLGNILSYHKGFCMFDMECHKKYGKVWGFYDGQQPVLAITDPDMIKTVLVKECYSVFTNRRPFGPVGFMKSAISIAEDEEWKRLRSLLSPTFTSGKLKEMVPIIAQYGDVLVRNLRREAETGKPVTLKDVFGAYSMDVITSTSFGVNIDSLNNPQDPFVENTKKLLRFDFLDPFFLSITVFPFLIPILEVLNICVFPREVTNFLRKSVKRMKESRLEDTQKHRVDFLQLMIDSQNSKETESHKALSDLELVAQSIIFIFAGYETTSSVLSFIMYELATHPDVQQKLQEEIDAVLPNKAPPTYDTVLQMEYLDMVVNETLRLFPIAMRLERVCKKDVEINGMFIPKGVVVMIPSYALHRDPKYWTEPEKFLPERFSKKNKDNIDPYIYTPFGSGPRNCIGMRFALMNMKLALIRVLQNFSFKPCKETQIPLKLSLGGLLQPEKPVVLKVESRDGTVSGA
Procedure, shortened: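 Activity is derived from decreased fluorescence intensity relative to acetonitrile, measured 0.33 hour after dosing insect-cell-expressed CYP3A4 in a cell-free format. Screening used 10 uM in duplicate before concentration-response follow-up.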

[14] = BSK_SAg_PBMCCytotoxicity: PBMC Cytotoxicity Assessment in the BioMAP Diversity Plus: SAg Assay (AID 2283093); details: primary human HUVEC with PBMC;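 further: PBMC viability measured as Alamar Blue reduction fluorescence at 546/580 nm; fitted both ways against DMSO so a hit may be loss or gain of signal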;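 on AC50: PBMC superantigen activated with SEB plus TSST-1 one hour after compound addition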
Procedure, shortened: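 Alamar Blue reduction (6 h, 546/580 nm) reports PBMC cytotoxicity after 90 h superantigen activation (SEB, TSST-1; 20 ng/mL final each) with 1 h compound pre-treatment. Gain or loss of signal fitted versus DMSO.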

CD38, CD38 (gene 952) = experiment: BSK_SAg_CD38: BioMAP Diversity Plus: SAg Assay for CD38 Biomarker Activity (AID 2283087); details: primary human HUVEC with PBMC; actives raise or lower the signal
Procedure, shortened: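 CD38 quantified by ELISA (fluorescence) in a superantigen-activated endothelial cell–PBMC co-culture at 24 h post-dose. Activity fitted in both directions relative to DMSO; parallel SRB and Alamar Blue cytotoxicity read-outs.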

Measured: AC50

Chain of E-selectin (Homo sapiens) (P16581 whole entry, looked up): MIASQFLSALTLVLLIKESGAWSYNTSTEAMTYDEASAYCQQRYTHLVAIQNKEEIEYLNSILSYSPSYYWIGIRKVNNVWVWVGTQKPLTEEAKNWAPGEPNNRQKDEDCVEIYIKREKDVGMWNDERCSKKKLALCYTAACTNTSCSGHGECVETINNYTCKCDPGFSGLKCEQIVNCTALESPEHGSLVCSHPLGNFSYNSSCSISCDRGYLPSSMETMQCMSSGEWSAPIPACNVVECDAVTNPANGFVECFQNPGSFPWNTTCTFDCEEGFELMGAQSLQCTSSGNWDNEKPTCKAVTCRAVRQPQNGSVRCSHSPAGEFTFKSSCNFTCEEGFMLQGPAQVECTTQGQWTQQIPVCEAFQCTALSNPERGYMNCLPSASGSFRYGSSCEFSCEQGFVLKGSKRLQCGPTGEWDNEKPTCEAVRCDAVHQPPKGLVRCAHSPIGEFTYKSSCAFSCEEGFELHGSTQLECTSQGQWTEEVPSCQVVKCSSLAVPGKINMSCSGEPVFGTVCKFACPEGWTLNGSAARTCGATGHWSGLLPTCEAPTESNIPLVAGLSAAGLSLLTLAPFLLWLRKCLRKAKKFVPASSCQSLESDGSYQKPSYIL
Chain of Tumor necrosis factor (Homo sapiens) (P01375 whole entry, looked up): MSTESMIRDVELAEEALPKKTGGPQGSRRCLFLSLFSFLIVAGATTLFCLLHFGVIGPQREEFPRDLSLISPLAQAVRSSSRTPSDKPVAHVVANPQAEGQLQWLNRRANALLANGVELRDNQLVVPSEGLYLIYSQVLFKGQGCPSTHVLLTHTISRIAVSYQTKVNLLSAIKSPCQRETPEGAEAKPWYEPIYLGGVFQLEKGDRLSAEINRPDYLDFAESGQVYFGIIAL

O=C1OC2(c3cc(Br)c(O)c(Br)c3Oc3c2cc(Br)c(O)c3Br)c2c(Cl)c(Cl)c(Cl)c(Cl)c21
active: [1] 4.59 µM | [2] 3.33 µM | [3] 5.42 µM | [4] 8.77 µM | [6] 5.55 µM | CD40, CD40 (gene 958) 6.57 µM | CD69, CD69 (gene 969) 6.39 µM | [7] 5.24 µM | [8] 6.53 µM | [9] 23.1 µM | [11] 21.3 µM | [12] 18.2 µM
inactive: [5] | [10] | [13]

OC[C@H]1O[C@H](O[C@]2(CCl)O[C@H](CCl)[C@@H](O)[C@@H]2O)[C@H](O)[C@@H](O)[C@H]1Cl
not listed: [3] | [13] | CD38, CD38 (gene 952)
inactive: all other assays above

O=C=NC1CCC(CC2CCC(N=C=O)CC2)CC1 (stereo not drawn)
active: [4] 3.97 µM | [5] 2.2 µM | [11] 33.5 µM
not listed: [13] | [14] | CD38, CD38 (gene 952)
inactive: all other assays above

CC(=O)[C@H]1CC[C@H]2[C@@H]3CC=C4C[C@@H](O)CC[C@]4(C)[C@H]3CC[C@]12C
active: [2] 3.97 µM | [4] 9.59 µM and 11.8 µM | [14] 6.25 µM and 7.57 µM
not listed: [3] | [13] | CD38, CD38 (gene 952)
inactive: all other assays above

C=C(C)C(=O)O[C@H]1C[C@@H]2CC[C@@]1(C)C2(C)C
active: [1] 31.1 µM | [3] 29.9 µM | [4] 36.8 µM | [6] 30.6 µM | CD38, CD38 (gene 952) 33.8 µM | CD40, CD40 (gene 958) 31.8 µM | CD69, CD69 (gene 969) 30.8 µM | [7] 34.1 µM | [8] 34 µM | [9] 36.3 µM | [14] 33.1 µM | [10] 35.3 µM | [11] 30.7 µM | [12] 30.9 µM
inactive: [2] | [5]

Nc1cc([N+](=O)[O-])ccc1O
active: [2] 3.97 µM and 6.28 µM
not listed: [3] | [13]
inactive: all other assays above

— PubChem BioAssay (EPA / NIEHS)
